Laboratory results taken from ChEMBL document CHEMBL1961873, “Compounds: GSK PKIS; Assays: Nanosyn kinase panel” (2012).

Tests used:
[1] = molecular target: MAP/microtubule affinity-regulating kinase 3 (Homo sapiens) (UniProt P27448); details: at 1 µM;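 further: reported values are averaged percent inhibition of MARK3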
[2] = molecular target: T1, MAP/microtubule affinity-regulating kinase 4 (Homo sapiens) (UniProt Q96L34); details: at 0.1 µM
T1 sequence (whole entry): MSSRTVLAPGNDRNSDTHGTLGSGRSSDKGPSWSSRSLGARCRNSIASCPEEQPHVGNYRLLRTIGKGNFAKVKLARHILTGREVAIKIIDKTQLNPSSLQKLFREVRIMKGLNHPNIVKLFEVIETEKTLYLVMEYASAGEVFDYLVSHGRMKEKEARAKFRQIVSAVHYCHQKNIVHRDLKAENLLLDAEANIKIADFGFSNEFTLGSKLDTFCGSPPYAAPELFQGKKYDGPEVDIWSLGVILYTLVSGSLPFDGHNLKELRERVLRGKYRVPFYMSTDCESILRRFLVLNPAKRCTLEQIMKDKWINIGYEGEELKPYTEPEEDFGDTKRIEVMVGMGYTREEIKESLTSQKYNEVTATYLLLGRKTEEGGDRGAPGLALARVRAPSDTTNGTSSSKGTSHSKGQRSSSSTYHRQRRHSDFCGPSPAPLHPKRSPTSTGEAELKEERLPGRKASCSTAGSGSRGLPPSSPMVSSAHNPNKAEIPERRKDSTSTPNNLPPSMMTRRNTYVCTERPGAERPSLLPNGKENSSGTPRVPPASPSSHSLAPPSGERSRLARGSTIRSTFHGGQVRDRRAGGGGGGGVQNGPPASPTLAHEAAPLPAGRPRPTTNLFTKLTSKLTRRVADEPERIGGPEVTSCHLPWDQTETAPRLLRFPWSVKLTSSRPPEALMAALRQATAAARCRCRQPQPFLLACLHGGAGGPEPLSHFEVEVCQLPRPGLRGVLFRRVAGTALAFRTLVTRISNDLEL

[3] = molecular target: T1, MAP/microtubule affinity-regulating kinase 4 (Homo sapiens); details: at 1 µM
[4] = molecular target: Maternal embryonic leucine zipper kinase (Homo sapiens) (UniProt Q14680); details: at 0.1 µM
Sequence of Maternal embryonic leucine zipper kinase (Homo sapiens) (Q14680 whole entry, looked up): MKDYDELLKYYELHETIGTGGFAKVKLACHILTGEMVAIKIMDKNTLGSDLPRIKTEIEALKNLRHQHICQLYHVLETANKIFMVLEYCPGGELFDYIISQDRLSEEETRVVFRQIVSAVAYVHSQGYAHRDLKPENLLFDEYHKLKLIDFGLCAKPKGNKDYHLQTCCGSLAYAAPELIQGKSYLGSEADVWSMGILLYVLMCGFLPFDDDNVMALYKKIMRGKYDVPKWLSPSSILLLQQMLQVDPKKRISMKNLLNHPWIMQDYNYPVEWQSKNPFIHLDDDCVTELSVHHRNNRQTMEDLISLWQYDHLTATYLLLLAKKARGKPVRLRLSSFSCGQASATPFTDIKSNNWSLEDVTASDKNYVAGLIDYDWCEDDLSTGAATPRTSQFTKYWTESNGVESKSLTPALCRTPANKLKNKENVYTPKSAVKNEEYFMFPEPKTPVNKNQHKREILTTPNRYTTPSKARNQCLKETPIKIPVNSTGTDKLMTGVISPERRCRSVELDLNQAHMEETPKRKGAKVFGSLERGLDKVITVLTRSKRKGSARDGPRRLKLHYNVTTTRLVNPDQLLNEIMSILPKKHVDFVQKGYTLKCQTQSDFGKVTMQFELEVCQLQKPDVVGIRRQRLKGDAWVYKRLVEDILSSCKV

[5] = molecular target: Maternal embryonic leucine zipper kinase (Homo sapiens) (UniProt Q14680); details: at 1 µM
[6] = molecular target: MAP kinase-interacting serine/threonine-protein kinase 1 (Homo sapiens) (UniProt Q9BUB5); details: at 0.1 µM
Sequence of MAP kinase-interacting serine/threonine-protein kinase 1 (Homo sapiens) (Q9BUB5 whole entry, looked up): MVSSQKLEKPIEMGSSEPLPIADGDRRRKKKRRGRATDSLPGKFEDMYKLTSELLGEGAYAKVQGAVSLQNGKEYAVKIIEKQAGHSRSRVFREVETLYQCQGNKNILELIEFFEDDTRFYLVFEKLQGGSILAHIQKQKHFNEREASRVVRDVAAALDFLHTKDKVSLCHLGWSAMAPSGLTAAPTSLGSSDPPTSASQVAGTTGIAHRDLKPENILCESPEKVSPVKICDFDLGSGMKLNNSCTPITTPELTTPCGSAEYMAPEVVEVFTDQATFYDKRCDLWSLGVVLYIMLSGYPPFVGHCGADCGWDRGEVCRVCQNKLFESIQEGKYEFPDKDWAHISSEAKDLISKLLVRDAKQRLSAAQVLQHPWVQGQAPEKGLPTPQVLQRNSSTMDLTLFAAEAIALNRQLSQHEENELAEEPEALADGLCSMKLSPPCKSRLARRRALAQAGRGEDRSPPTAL

[7] = molecular target: MAP kinase-interacting serine/threonine-protein kinase 1 (Homo sapiens) (UniProt Q9BUB5); details: at 1 µM
[8] = molecular target: MAP kinase-interacting serine/threonine-protein kinase 2 (Homo sapiens) (UniProt Q9HBH9); details: at 0.1 µM
Sequence of MAP kinase-interacting serine/threonine-protein kinase 2 (Homo sapiens) (Q9HBH9 whole entry, looked up): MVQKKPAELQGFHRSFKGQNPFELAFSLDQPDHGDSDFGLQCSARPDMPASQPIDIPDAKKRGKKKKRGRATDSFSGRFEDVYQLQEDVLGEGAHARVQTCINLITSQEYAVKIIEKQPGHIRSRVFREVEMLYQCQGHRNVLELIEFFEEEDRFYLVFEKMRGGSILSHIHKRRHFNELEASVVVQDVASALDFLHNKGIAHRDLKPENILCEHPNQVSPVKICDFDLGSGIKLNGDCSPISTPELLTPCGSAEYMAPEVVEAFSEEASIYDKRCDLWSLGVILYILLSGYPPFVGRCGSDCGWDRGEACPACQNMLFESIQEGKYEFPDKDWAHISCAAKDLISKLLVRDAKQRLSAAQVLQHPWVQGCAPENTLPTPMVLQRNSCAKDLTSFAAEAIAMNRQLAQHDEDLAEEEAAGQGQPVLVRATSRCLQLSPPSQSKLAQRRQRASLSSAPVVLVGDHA

[9] = molecular target: MAP kinase-interacting serine/threonine-protein kinase 2 (Homo sapiens) (UniProt Q9HBH9); details: at 1 µM
[10] = molecular target: Serine/threonine-protein kinase MARK2 (Homo sapiens) (UniProt Q7KZI7); details: at 0.1 µM
Sequence of Serine/threonine-protein kinase MARK2 (Homo sapiens) (Q7KZI7 whole entry, the tested form may be a part): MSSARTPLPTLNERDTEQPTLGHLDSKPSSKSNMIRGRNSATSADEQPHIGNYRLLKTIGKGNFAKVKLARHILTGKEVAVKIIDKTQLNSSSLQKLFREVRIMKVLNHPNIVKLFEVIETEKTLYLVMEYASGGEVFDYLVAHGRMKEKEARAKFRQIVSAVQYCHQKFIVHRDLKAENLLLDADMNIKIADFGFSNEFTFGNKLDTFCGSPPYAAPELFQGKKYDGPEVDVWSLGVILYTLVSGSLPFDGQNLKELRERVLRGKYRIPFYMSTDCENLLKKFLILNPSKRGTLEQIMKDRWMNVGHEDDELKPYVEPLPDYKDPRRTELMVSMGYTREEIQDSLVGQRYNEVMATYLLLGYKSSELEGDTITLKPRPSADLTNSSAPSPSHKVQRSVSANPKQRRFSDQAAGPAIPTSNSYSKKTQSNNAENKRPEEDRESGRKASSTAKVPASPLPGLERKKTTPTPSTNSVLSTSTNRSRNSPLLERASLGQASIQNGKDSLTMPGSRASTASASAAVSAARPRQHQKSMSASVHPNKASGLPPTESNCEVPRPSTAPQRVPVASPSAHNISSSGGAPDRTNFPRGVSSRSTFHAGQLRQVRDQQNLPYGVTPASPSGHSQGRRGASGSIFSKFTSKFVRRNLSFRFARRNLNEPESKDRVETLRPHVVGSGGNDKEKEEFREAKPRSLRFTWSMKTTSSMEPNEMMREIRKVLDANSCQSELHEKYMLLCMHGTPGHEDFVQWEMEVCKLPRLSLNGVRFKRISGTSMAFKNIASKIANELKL

[11] = molecular target: Serine/threonine-protein kinase MARK2 (Homo sapiens) (UniProt Q7KZI7); details: at 1 µM
[12] = molecular target: PAS domain-containing serine/threonine-protein kinase (Homo sapiens) (UniProt Q96RG2); details: at 0.1 µM
Sequence of PAS domain-containing serine/threonine-protein kinase (Homo sapiens) (Q96RG2 whole entry, the tested form may be a part, canonical isoform): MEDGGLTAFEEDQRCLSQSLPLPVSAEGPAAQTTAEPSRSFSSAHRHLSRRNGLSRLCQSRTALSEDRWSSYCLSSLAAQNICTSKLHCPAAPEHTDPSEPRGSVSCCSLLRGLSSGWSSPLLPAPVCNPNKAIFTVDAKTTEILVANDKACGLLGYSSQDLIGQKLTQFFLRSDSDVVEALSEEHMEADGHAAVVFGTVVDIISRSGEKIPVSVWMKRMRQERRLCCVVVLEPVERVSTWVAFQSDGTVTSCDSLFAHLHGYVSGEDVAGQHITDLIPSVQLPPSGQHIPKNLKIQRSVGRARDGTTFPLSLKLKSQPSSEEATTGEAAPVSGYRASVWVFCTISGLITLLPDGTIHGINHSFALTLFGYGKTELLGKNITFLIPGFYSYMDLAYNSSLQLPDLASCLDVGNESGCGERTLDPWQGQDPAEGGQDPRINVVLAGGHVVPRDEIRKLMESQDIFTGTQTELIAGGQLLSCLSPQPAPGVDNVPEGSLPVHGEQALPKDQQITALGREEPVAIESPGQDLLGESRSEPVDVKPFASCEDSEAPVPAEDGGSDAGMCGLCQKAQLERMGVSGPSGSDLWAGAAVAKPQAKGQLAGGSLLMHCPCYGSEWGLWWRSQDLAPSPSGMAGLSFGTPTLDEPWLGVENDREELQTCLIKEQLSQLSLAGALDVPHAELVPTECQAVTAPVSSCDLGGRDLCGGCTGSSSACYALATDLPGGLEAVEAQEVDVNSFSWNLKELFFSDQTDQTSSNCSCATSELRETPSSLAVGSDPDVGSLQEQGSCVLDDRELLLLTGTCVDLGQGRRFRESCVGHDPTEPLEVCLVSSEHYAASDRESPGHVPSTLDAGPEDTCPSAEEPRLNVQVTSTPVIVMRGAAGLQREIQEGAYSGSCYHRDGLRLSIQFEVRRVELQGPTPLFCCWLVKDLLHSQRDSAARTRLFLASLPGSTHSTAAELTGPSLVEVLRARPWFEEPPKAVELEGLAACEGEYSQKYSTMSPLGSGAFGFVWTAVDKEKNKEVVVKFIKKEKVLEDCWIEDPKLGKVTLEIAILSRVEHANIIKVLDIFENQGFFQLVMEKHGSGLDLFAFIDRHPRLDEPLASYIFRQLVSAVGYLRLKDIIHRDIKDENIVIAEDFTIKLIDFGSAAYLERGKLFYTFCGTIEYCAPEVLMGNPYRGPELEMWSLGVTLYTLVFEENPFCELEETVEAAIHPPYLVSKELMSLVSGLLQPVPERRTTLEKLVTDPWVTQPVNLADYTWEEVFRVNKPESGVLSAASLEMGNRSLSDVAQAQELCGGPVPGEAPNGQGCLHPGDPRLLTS

[13] = molecular target: PAS domain-containing serine/threonine-protein kinase (Homo sapiens) (UniProt Q96RG2); details: at 1 µM
[14] = molecular target: Phosphorylase b kinase gamma catalytic chain, skeletal muscle/heart isoform (Homo sapiens) (UniProt Q16816); details: at 0.1 µM
Sequence of Phosphorylase b kinase gamma catalytic chain, skeletal muscle/heart isoform (Homo sapiens) (Q16816 whole entry, looked up, canonical isoform): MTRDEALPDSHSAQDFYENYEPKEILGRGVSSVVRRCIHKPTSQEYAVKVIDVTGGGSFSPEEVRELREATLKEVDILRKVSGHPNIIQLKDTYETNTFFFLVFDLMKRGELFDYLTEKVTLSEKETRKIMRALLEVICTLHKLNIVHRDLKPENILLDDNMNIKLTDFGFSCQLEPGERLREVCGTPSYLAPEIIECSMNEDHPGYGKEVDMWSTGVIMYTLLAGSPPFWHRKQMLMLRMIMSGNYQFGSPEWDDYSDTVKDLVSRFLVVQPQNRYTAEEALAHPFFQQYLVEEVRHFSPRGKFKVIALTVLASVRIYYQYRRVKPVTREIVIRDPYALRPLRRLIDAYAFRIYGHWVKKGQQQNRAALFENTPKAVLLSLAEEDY

[15] = molecular target: Phosphorylase b kinase gamma catalytic chain, skeletal muscle/heart isoform (Homo sapiens) (UniProt Q16816); details: at 1 µM
[16] = molecular target: T2, Phosphorylase b kinase gamma catalytic chain, liver/testis isoform (Homo sapiens) (UniProt P15735); details: at 0.1 µM
T2 sequence (whole entry): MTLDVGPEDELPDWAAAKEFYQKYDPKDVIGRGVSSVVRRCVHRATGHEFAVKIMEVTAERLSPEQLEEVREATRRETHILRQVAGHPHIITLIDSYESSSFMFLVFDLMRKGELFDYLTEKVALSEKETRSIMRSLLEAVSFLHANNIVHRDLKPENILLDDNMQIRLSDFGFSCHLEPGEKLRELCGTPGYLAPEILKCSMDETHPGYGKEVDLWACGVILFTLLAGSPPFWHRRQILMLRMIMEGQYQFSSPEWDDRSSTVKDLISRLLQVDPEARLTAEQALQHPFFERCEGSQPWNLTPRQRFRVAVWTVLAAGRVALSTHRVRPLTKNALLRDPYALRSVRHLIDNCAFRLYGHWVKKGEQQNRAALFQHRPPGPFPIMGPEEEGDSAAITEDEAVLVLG

[17] = molecular target: T2, Phosphorylase b kinase gamma catalytic chain, liver/testis isoform (Homo sapiens); details: at 1 µM
[18] = molecular target: Serine/threonine-protein kinase pim-1 (Homo sapiens) (UniProt P11309); details: at 0.1 µM
Sequence of Serine/threonine-protein kinase pim-1 (Homo sapiens) (P11309 whole entry, looked up): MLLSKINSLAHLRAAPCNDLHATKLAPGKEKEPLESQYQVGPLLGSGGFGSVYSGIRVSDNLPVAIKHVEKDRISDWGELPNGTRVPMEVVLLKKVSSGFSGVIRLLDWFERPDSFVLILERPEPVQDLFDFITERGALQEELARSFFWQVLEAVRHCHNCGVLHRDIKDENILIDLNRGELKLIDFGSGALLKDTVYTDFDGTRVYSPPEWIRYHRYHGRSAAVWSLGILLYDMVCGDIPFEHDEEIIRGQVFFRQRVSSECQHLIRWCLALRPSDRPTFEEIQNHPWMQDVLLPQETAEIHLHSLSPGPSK

[19] = molecular target: Serine/threonine-protein kinase pim-1 (Homo sapiens) (UniProt P11309); details: at 1 µM
[20] = molecular target: Serine/threonine-protein kinase pim-2 (Homo sapiens) (UniProt Q9P1W9); details: at 0.1 µM;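 further: reported value is the mean percent inhibition of PIM2, measured in the GSK PKIS kinase inhibitor set screen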
Sequence of Serine/threonine-protein kinase pim-2 (Homo sapiens) (Q9P1W9 whole entry, looked up): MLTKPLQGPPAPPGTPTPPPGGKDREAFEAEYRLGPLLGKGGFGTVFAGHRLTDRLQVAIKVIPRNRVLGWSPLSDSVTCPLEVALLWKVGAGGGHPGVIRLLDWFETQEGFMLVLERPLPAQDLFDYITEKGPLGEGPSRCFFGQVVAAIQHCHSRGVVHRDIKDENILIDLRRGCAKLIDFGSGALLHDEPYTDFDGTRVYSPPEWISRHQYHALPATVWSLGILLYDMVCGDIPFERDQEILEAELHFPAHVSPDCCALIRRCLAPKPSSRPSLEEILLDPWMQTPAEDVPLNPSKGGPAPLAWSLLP

SMILES | inhibition [1] | inhibition [2] | inhibition [3] | inhibition [4] | inhibition [5] | inhibition [6] | inhibition [7] | inhibition [8] | inhibition [9] | inhibition [10] | inhibition [11] | inhibition [12] | inhibition [13] | inhibition [14] | inhibition [15] | inhibition [16] | inhibition [17] | inhibition [18] | inhibition [19] | inhibition [20]
Fc1cccc(COc2ccc(Nc3ncnc4cc(-c5ccc[nH]5)sc34)cc2Cl)c1 | -1.25% | 1.49% | 1.57% | 4.24% | 5.38% | 1% | 7.21% | 0.75% | 3.83% | -1.15% | 2.66% | -0.58% | -0.43% | 3.19% | 3.62% | 2.24% | 2.18% | -0.5% | 1.01% | -3.43%
CS(=O)(=O)CCN(CC#N)Cc1ccc(-c2ccc3ncnc(Nc4ccc(OCc5cccc(F)c5)c(Cl)c4)c3c2)o1 | -0.24% | 0.8% | -0.12% | 3.85% | 8.4% | 1.32% | 5.64% | 2.33% | 11.5% | -0.92% | -1.1% | -0.15% | -0.89% | 2.68% | 5.37% | 1.91% | 1.52% | -1.56% | -0.76% | -4.12%
COC(=O)Nc1nc2cc(Oc3cccc(NC(=O)Nc4cc(C(F)(F)F)ccc4F)c3)ccc2[nH]1 | 1.94% | 1.07% | 2.15% | -0.49% | 1.36% | 1.02% | 1.01% | 3.02% | -0.05% | 0.89% | 0.86% | 0.12% | 0.57% | 2.73% | 2.22% | -0.89% | -1.83% | -0.25% | 0.39% | -0.3%
COc1cc2ncn(-c3cc(O[C@@H](C)c4ccccc4Cl)c(C(N)=O)s3)c2cc1OC | 8.06% | 2.88% | 7.69% | 4.41% | 9.71% | 1.25% | 2.74% | -0.9% | 7.84% | 1.49% | 5.29% | 0.19% | 1.28% | 5.83% | 8.24% | 6.55% | 6.6% | -0.02% | 1.8% | -0.11%
CN(C)c1cc2c(Nc3ccc4nc(Cc5ccccc5)[nH]c4c3)ncnc2cn1 | 5% | 2.82% | 3% | 6.98% | 11.4% | 3.69% | 8.7% | 0.92% | 4.05% | 0.6% | 1.13% | 0.02% | -2.17% | 7.34% | 13.4% | 5.65% | 5.19% | 1.36% | 3.18% | -0.82%
CCCN1CCC(Oc2cc(Nc3nc(Nc4cccc(F)c4C(N)=O)c4cc[nH]c4n3)c(OC)cc2Cl)CC1 | 1.93% | -0.13% | 2.83% | 1.25% | 21.2% | 1.13% | 3.91% | 0.85% | 0.99% | -0.3% | 1.3% | 0.73% | 1.6% | 1.4% | 24.2% | -0.41% | 0.31% | 4.08% | 25.4% | 0.5%
CCn1c(-c2nonc2N)nc2c(N3CCCC3)nccc21 | -0.19% | 2.01% | 3.21% | 0.66% | 6.1% | -0.54% | 5.25% | -1.08% | 1.33% | 2.95% | 3.46% | -0.88% | -1.38% | 3.74% | -1.02% | -3.65% | -3.95% | 0.8% | 1.03% | -0.33%
CNC(=O)c1cncc(/C=C/c2c(Cl)cccc2Cl)c1 | 3.1% | 1.49% | 3.08% | 6.04% | 14.7% | 1.63% | 6.73% | 3.42% | 16.3% | 1% | 2.64% | -1.52% | -0.36% | 0.96% | 8.72% | 4.13% | 4.55% | -0.49% | 1.79% | -3.71%
CCCN1CCC=C(c2ccc(Nc3nc(Nc4ccccc4C(N)=O)c4cc[nH]c4n3)c(C)c2)C1 | 20.8% | 3.18% | 13.7% | 10% | 44.7% | 2.32% | 3.91% | 1.78% | 7.47% | 1.68% | 14.6% | -1.89% | -1.19% | -1.86% | 48.2% | 7.18% | 16.4% | 2.16% | 7.46% | 0.34%
CC1=C(C(=O)Nc2ccc3[nH]ncc3c2)C(c2ccc(Cl)c(Cl)c2)CC(=O)N1 (stereo not given) | 9.26% | -0.78% | 3.04% | -0.28% | 5.33% | 2.25% | 5.99% | 0.25% | 1.48% | -0.78% | 3.36% | -0.49% | -1.74% | 1.04% | 2.45% | 2.86% | -0.26% | -0.12% | 0.22% | 0.05%
CS(=O)(=O)CCNCc1ccc(-c2ccc3ncnc(Nc4ccc(OCc5cccc(F)c5)c(C(F)(F)F)c4)c3c2)o1 | -2.72% | 1.59% | -0.39% | 4.21% | 3.14% | 3.81% | 9.5% | 3.07% | 10.4% | 2.7% | -0.27% | -0.62% | 0.4% | 5.41% | 4.1% | 4.72% | 4.64% | 1.03% | 1.08% | 0.19%
O=C1NC(=O)C(N2CCc3ccccc32)=C1c1ccc(Cl)cc1 | 2.11% | 3.11% | 2.16% | 4.84% | 6.67% | 2.34% | 3.78% | 1% | 3.38% | 0.05% | 2.02% | 0.1% | -1.5% | 3.36% | 5.29% | 4.72% | 2.26% | 0.92% | 1.27% | 0.55%
CS(=O)(=O)Nc1ccc(N/C=C2\C(=O)Nc3ccccc32)cc1 | 16.1% | 3.29% | 18.9% | -1.64% | 20.9% | -0.49% | -0.33% | 0.01% | 5.59% | 2.67% | 15.6% | 0.59% | 0.59% | 4.32% | 31.5% | -3.81% | 5.2% | 0.18% | 0.04% | -0.01%
